Results filed as inconclusive are left out. Activity calls are given as the source filed them. Calls come from the whole dose curve; as a rule, active = well fitted curve in the direction sought with a large enough effect; inconclusive = small, poorly fitted or top-dose-only effect, or another doubt; inactive = no such curve, though single readings can be large; an effect the other way counts as inactive or inconclusive.
Legend:
[1] = qHTS for Inhibitors of Plasmodium falciparum (DD2) proliferation (AID 504314);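 note: parasite DNA measured by SYBR Green fluorescence after red cell lysis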; settings: P. falciparum Dd2 in erythrocytes, SYBR Green growth, 72 h; series mostly up to 1.12 µM
Outline: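 Quantitative HTS growth inhibition: SYBR Green I binding to parasite DNA after 72 h drug exposure of infected erythrocytes (0.3% parasitemia, 2.5% hematocrit). Signals normalized per plate to inhibitor and vehicle wells.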

[2] = qHTS for Inhibitors of Plasmodium falciparum (GB4) proliferation (AID 504315); note: nearly all actives have a fitted effect of over 50% in size; settings: P. falciparum GB4 in erythrocytes, SYBR Green DNA, 72 h; series mostly up to 6.7 µM
Outline: (§1)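 Erythrocytes infected with P. falciparum line (0.3% parasitemia, 2.5% hematocrit final) incubated with compounds 72 h at 37 °C, 5% CO2; SYBR Green lysis buffer added, fluorescence read next day. Normalized to 0.29 uM artemisinin and DMSO.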

[3] = qHTS for Inhibitors of Plasmodium falciparum (7G8) proliferation (AID 504316); note: nearly all actives have a fitted effect of over 65% in size; settings: P. falciparum 7G8 in erythrocytes, SYBR Green DNA, 72 h; series mostly up to 6.7 µM
Outline: as §1

[4] = qHTS for Inhibitors of Plasmodium falciparum (HB3) proliferation (AID 504318); note: nearly all actives have a fitted effect of over 60% in size; settings: P. falciparum HB3 in erythrocytes, SYBR Green DNA, 72 h; series mostly up to 7.21 µM
Outline: as §1

[5] = qHTS for Inhibitors of Plasmodium falciparum (CP250) proliferation (AID 504320); settings: P. falciparum CP250 in erythrocytes, SYBR Green DNA, 72 h; series mostly up to 6.7 µM
Outline: as §1

Measured: Potency

CCN1C(=O)N[C@@H](c2cccc(F)c2)C(C(C)=O)=C1C
not listed: [5]
inactive: all other assays above

COC(=O)[C@H]1[C@@H](C)N(Cc2ccccc2)C(=O)N[C@H]1c1cccc(C(F)(F)F)c1
not listed: [5]
inactive: all other assays above

CCN1C(=O)N[C@@H](c2cccc(C(F)(F)F)c2)C(C(=O)OC)=C1C
inactive: all assays above

COC(=O)c1ccccc1S(=O)(=O)N1CCc2nc(COc3ccccc3)c3c(c2C1)CO[C@@H](C)C3
inactive: [1] | [2] | [3]

C=CC1=C2C=C(C3CC3)N(Cc3ccco3)C=C2C(=O)C(C)(OC(=O)c2ccco2)C1=O (centres undefined)
inactive: all assays above

C=CCN1c2ccccc2[C@]23C[C@@H](C(=O)OC)N=C2NC(C(=O)OC)=C(C(=O)OC)[C@H]13
inactive: [1] | [2] | [3]

CCCCC1=CC2=CC(=O)C(C)(OC(=O)CC)C(=O)C2=CN1C1CCCC1 (centres undefined)
not listed: [5]
inactive: all other assays above

CCCCC1=CC2=C(c3ccco3)C(=O)C(C)(OC(=O)c3ccc(OC)cc3)C(=O)C2=CN1CCc1c[nH]c2ccccc12 (centres undefined)
inactive: all assays above

CCOC(=O)N1C2=NC(C(=O)OC)=C(C(=O)OC)[C@@H]3N(C)c4ccc(OC)cc4[C@]23C[C@H]1C(=O)OC
not listed: [5]
inactive: all other assays above

COc1cccc([C@@H]2Oc3ccc(Br)cc3C(=O)[C@@H]2OC(=O)Nc2cc(OC)c(OC)c(OC)c2)c1
not listed: [5]
inactive: all other assays above

CC#CCN1c2ccccc2[C@]23C[C@@H](C(=O)OC)N(S(=O)(=O)c4c(C)noc4C)C2=NC(C(=O)OC)=C(C(=O)OC)[C@H]13
inactive: [1]

CC#CCN1c2ccccc2[C@]23C[C@@H](C(=O)OC)N(C(=O)CC(C)C)C2=NC(C(=O)OC)=C(C(=O)OC)[C@H]13
not listed: [5]
inactive: all other assays above

COC(=O)CCC(=O)OC1(C)C(=O)C2=CN(CCCCO)C(c3ccc(OC)cc3)=CC2=C(Br)C1=O (centres undefined)
inactive: all assays above

CCCCC1=CC2=CC(=O)C(C)(OC(=O)CC)C(=O)C2=CN1CCc1c[nH]c2ccccc12 (centres undefined)
inactive: all assays above

CCCCC1=CC2=CC(=O)C(C)(OC(=O)CC)C(=O)C2=CN1Cc1ccccc1 (centres undefined)
inactive: all assays above

COC(=O)C1=C(C(=O)OC)[C@@H]2N(C)c3ccc(OC)cc3[C@@]23C[C@@H](C(=O)OC)N(S(=O)(=O)c2ccc(C)cc2)C3=N1
inactive: [1]

C=CCN1C=C2C(=O)C(C)(OC(=O)c3cnc4ccccc4n3)C(=O)C=C2C=C1/C=C/COC (centres undefined)
not listed: [5]
inactive: all other assays above

COC(=O)C1=C(C(=O)OC)[C@@H]2Nc3ccccc3[C@@]23C[C@@H](C(=O)OC)N(C(=O)c2ccc(Br)cc2)C3=N1
not listed: [5]
inactive: all other assays above

COC(=O)CCC(=O)OC1(C)C(=O)C2=CN(Cc3ccco3)C(c3ccc(OC)cc3)=CC2=C(Br)C1=O (centres undefined)
inactive: [1] | [2]

CCCCC1=CC2=C(c3ccco3)C(=O)C(C)(OC(=O)c3ccc(OC)cc3)C(=O)C2=CN1CCOC (centres undefined)
inactive: all assays above

CC#CCN1c2ccccc2[C@]23C[C@@H](C(=O)OC)N(C(=O)c4ccco4)C2=NC(C(=O)OC)=C(C(=O)OC)[C@H]13
inactive: all assays above

CCOC(=O)CN1C(=O)N[C@@H](c2ccccc2)[C@@H](C(=O)OC)[C@H]1C
not listed: [5]
inactive: all other assays above

COc1cccc(CC(=O)N2CCc3nc(-c4ccc(OC)cc4C)c4c(c3C2)CO[C@@H](c2ccccc2)C4)c1
inactive: [1]

C=CCN1c2ccccc2[C@]23C[C@@H](C(=O)OC)N(C(C)=O)C2=NC(C(=O)OC)=C(C(=O)OC)[C@H]13
inactive: all assays above

COC(=O)N[C@@H](c1cccc(C)c1)C(C(C)=O)C(=O)OC (some centres undefined)
inactive: all assays above

C[C@H]1Cc2c(COc3ccccc3)nc3c(c2CO1)CN(C(=O)Cc1cccs1)CC3
inactive: [1] | [2]

Reference: PubChem BioAssay (NCATS)
